The sequences below were run against TCEANC2 (assay: pooled miR-30 sensor sort-seq; sequence = guide strand). Conditions: shRNA.
Work on TATAGTAGTAACTTCATCTGAC yielded a sensor-assay potency score (higher = more potent) of 0.875. TTGATCAGGAAGCTCCAGCATA gave a sensor-assay potency score (higher = more potent) of -0.895. TTGAGTTTCAGTTACCTGCAGG showed a sensor-assay potency score (higher = more potent) of -0.555. Work on TTTTCTTCTTTAATTCTTGTAA yielded a sensor-assay potency score (higher = more potent) of -0.255. Work on TTCTACAACCACAACTCTCTTC yielded a sensor-assay potency score (higher = more potent) of -0.1. Sequence TTTCTGAGCATTTTTCCTCAAC has a sensor-assay potency score (higher = more potent) of -1.1.

What follows are sequences tested against TCERG1 in the same assay as above. Conditions: shRNA.
TGGATCGACAGCATTGTCGGAG was tested, and the sensor-assay potency score (higher = more potent) was -0.29. TTGTCTTTTACTTTGCTCCATC gave a sensor-assay potency score (higher = more potent) of -0.934. TTGTGCTTGCACTTGTGCCTGG was tested, and the sensor-assay potency score (higher = more potent) was 0.389. Work on TTTATTATCGTCTCTCTTCCGT yielded a sensor-assay potency score (higher = more potent) of 0.45. Work on TTGATGAACTATCTACTGCTTT yielded a sensor-assay potency score (higher = more potent) of -0.0553. Sequence TTAATCTTCTCTTCTAACTTTT has a sensor-assay potency score (higher = more potent) of -0.478. In the case of TATCAGACCATGACACATCTGA, the sensor-assay potency score (higher = more potent) is reported as 0.29. TTCTGATTGCTGAATAACCTTA gave a sensor-assay potency score (higher = more potent) of -0.804. With TGAATCTTGAATCTTTAGCATG the sensor-assay potency score (higher = more potent) was -1.15. TTATTATCGTCTCTCTTCCGTT showed a sensor-assay potency score (higher = more potent) of -0.906. TACATACTGATCAAACACCTGT showed a sensor-assay potency score (higher = more potent) of 0.349. TTGCTTTGAATCTTGAATCTTT gave a sensor-assay potency score (higher = more potent) of 0.533.
Also: reference of the scale not given here.
